Experimental findings from PubChem BioAssay are described below.

Active and inactive are the calls of the source.

The target of one experiment is Albumin (Bos taurus) (UniProt P02769). Nature of the experiment: bovine serum albumin binders on microarray, profiling panel, artefact control for SMM control protein annotation, biochemical, small-molecule microarray, Alexa647 label, 635/667 nm fluorescence (AID 1118).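 Also: score merges 667 nm emission intensity and signal-to-noise per printed compound spot.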 Conditions: BSA-A647 binding, fluorescence 635 nm, higher = more signal.
Chain of Albumin (Bos taurus) (P02769 whole entry, looked up): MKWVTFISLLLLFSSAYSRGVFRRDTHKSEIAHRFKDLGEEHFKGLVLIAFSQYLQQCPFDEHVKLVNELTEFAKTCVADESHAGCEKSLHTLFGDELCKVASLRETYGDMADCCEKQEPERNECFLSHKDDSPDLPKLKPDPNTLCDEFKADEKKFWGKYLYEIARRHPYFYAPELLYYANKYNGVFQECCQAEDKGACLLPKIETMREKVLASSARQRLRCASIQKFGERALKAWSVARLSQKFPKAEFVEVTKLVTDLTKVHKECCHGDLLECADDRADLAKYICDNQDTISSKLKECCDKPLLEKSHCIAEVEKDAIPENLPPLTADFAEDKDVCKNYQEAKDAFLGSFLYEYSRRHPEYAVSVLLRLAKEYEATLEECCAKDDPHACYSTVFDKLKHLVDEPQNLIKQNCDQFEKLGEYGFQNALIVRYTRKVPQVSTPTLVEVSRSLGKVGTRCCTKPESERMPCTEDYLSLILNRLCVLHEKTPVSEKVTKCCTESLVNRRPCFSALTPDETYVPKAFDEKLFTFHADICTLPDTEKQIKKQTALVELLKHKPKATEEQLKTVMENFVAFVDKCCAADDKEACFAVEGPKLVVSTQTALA
Experiment [1] in a line: small-molecule microarray binders of probe aXIP, primary screen, biochemical, NeuroSMM set, 635/667 nm fluorescence (AID 1119).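 Also: probe is the protein aXip251-270 applied at 1 µg/mL to compound-printed slides; binding of probe to printed compounds measured as 667 nm fluorescence plus signal to noise.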 The following applies: higher = more signal, called active from +8 up or from −8 down.
Experiment [2] is described as follows: small-molecule binders of probe aNOTCH3, primary screen, biochemical, small-molecule microarray, 635/667 nm fluorescence (AID 1120).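 Also: probe is a biotin-tagged antibody raised against NOTCH3 rather than NOTCH3 protein; score merges spot fluorescence near 667 nm with spot signal to noise.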 The following applies: higher = more signal.
Experiment [3] in a line: small-molecule binders of probe aNOTCH2, primary screen, biochemical, small-molecule microarray, 635/667 nm fluorescence (AID 1121).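 Also: score merges feature fluorescence read at 667 nm with its signal to noise.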 Conditions: higher = more signal.
Experiment [4] addresses Carbonic anhydrase 2 (Homo sapiens) (UniProt P00918). Nature of the experiment: CAII small-molecule binders, profiling panel, biochemical, small-molecule microarray, Alexa647-labelled CAII (AID 1122). The following applies: CAII-A647 binding fluorescence, higher = more signal.
Experiment [5] in a line: COS7 lysate on small-molecule microarray, probe aHis, 635 nm (AID 1123).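 Also: z-score combines 667nm fluorescence intensity with signal-to-noise per printed compound spot.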 The following applies: COS7 cell lysate, fluorescence, higher = more signal.
Experiment [6] in a line: compound binding in COS7 lysate, probe aLAP1, primary screen, cell lysate, small-molecule microarray (AID 1124).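 Also: lysate comes from COS7 cells expressing LAP1 and is applied at 0.3 µg/mL; score merges spot fluorescence near 667 nm with signal-to-noise over triplicate slides.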 The following applies: probe aLAP1, fluorescence, higher = more signal.
The subject of the next experiment is Sam68 (KHDRBS1). The experiment is described as follows: Sam68 small-molecule binders, primary screen, biochemical, small-molecule microarray, 635 nm fluorescence (AID 1125).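 Also: score merges 667 nm channel intensity with signal to noise over triplicate slides.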 The following applies: small-molecule microarray binding, higher = more signal.
In experiment [7] the test system is Chordin-like protein 2 (CHRDL2). Nature of the experiment: CHRDL2 small-molecule binders, primary screen, biochemical, small-molecule microarray, 635 nm fluorescence (AID 1126).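 Also: printed compound slides probed with Chrdl2 protein at 4 µg/mL for 1 h at 4 C; score merges 667 nm emission intensity with signal to noise over three replicate slides.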 The following applies: small-molecule microarray binding, fluorescence 635 nm; higher = more signal.
In experiment [8] the target is Concanavalin-A (Canavalia ensiformis) (UniProt P02866). Nature of the experiment: ConA small-molecule binders, primary screen, artefact control for SMM control protein annotation, biochemical, small-molecule microarray, Alexa647 label, 635 nm (AID 1127).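 Also: z combines 667 nm emission intensity with signal-to-noise across three replicate slides.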 The following applies: ConA-A647 binding fluorescence, higher = more signal.
Chain of Concanavalin-A (Canavalia ensiformis) (P02866 whole entry, looked up): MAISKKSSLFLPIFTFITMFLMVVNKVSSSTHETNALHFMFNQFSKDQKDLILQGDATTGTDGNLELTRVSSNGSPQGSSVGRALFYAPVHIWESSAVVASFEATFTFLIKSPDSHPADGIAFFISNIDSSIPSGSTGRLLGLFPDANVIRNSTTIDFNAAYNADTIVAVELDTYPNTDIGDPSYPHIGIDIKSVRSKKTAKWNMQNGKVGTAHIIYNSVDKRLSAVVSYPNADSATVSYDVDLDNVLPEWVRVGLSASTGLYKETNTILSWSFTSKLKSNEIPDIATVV

Regarding `CC(C)NC(=O)[C@@]1(C)c2ccccc2C(=O)N(Cc2ccccc2)[C@H]1c1ccc(CO)cc1`, the composite z-score is 0.489 in the experiment with Albumin (Bos taurus); -0.432 in experiment [2]; -0.153 in experiment [3]; 0.692 in experiment [4]; 1.86 in experiment [5]; 0.329 in experiment [6]. For the same molecule, the results for the composite z-score (in the experiment with Sam68 (KHDRBS1); in experiment [7]; in experiment [8]) were 0.696, -1.6 and 0.537, respectively. The composite Z-score in experiment [1] was -0.621 (inactive).

For the molecule `[N-]=[N+]=Nc1ccccc1[C@H]1OC(c2ccc(OCCCO)cc2)=N[C@@]1(Cc1ccccc1)C(=O)NCC(O)CO` (stereo not given in full), the composite z-score in the experiment with Albumin (Bos taurus) was 0.793; in [2], 0.0372; in experiment [3] it was -0.174; in experiment [4], 0.444; in experiment [5] it was 3.2; in experiment [6], -0.142. Also, the composite z-score with Sam68 (KHDRBS1) was 0.495; in [7], -0.832; in experiment [8], 0.962. Also, in experiment [1], the composite Z-score was 0.0774 (inactive).

Consider `CC(C)C[C@@H]1NC(=O)[C@@H]2C[C@H](C(=O)NCCCCCCNC(=O)CS)[C@H](c3cccc(OCCO)c3)N2C1=O`, for which the composite z-score with Albumin (Bos taurus) was -0.256; in experiment [2], 0.248; in experiment [3] it was -0.123; in experiment [4], 0.228; in experiment [5], 1.94; in [6], 0.252. In addition, the composite z-score in the experiment on Sam68 (KHDRBS1) stood at 1.29; in experiment [7], 1.36; in experiment [8] it was 0.862. Moreover, in experiment [1], the composite Z-score is 0.491 (inactive).

As for `CC(C)NC(=O)[C@@]1(c2ccc([N+](=O)[O-])cc2)CC(=O)N(CC23CC4CC(CC(C4)C2)C3)[C@@H]1c1ccc(CO)cc1`, the composite z-score with Albumin (Bos taurus) came out at 0.0436; in experiment [2] it was 1.07; in experiment [3], 0.427; in experiment [4] it was 0.195; in experiment [5], 2.79; in experiment [6], 0.885. Besides, the composite z-score in the experiment on Sam68 (KHDRBS1) turned out to be 1.29; in experiment [7], 1.21; in experiment [8] it was 1.12. In experiment [1], the composite Z-score was 0.655 (inactive).

Turning to `COC(=O)C(CC#Cc1ccc2c(c1)[C@]1(C(=O)N2)[C@H](c2ccccc2OCCO)N2[C@H](c3ccccc3)[C@H](c3ccccc3)OC(=O)[C@H]2[C@@H]1C(=O)N1CCc2cc(OC)c(OC)cc2C1)C(=O)OC`, the composite z-score was 0.185 with Albumin (Bos taurus); 0.172 in [2]; -0.14 in experiment [3]; 0.661 in experiment [4]; 1.19 in experiment [5]; 0.653 in [6]. Further, the results for the composite z-score (with Sam68 (KHDRBS1); in experiment [7]; in [8]) were 1.29, 0.618 and 0.914, respectively. The composite Z-score in experiment [1] was 0.0296 (inactive).

For the molecule `O=C1C[C@@](C(=O)NC2CC2)(c2ccc([N+](=O)[O-])cc2)[C@@H](c2ccc(CO)cc2)N1C1CCCCC1`, the composite z-score is 0.535 in the experiment with Albumin (Bos taurus); 0.11 in experiment [2]; -0.0995 in experiment [3]; 0.512 in experiment [4]; 2.7 in experiment [5]; 0.0901 in experiment [6]. The composite z-score was determined as 1.28 in the experiment with Sam68 (KHDRBS1), 0.43 in experiment [7] and 0.704 in experiment [8]. Also, the composite Z-score in experiment [1] is 0.002 (inactive).

In the case of `O=C1O[C@H](c2ccccc2)[C@H](c2ccccc2)N2[C@H]1[C@@H](C(=O)O)[C@]1(C(=O)Nc3ccc(C#CCCO)cc31)[C@H]2c1ccc(OCCO)cc1`, the composite z-score with Albumin (Bos taurus) came to 0.316; in experiment [2], 0.0026; in experiment [3] it was 0.015; in experiment [4] it was 0.596; in experiment [5], 2.2; in [6], 1.38. In addition, the composite z-score was found to be 1.08 with Sam68 (KHDRBS1), 1.11 in experiment [7] and 0.891 in experiment [8]. The composite Z-score in experiment [1] is 0.0388 (inactive).

For the molecule `O=C1O[C@H](c2ccccc2)[C@H](c2ccccc2)N2[C@H]1[C@@H](C(=O)N1CCN(c3ncccn3)CC1)[C@]1(C(=O)Nc3ccc(C#CCCO)cc31)[C@H]2c1ccc(O)cc1`, the composite z-score was 0.627 with Albumin (Bos taurus); 0.171 in experiment [2]; -0.11 in [3]; 0.413 in experiment [4]; 1.88 in experiment [5]; 0.608 in experiment [6]. In addition, the composite z-score with Sam68 (KHDRBS1) turned out to be 0.574; in experiment [7], 0.0231; in experiment [8], 1.01. For the same molecule, the composite Z-score in experiment [1] is -0.777 (inactive).

For the molecule `CN(C)CCCNC(=O)[C@@]1(C)c2ccccc2C(=O)N(Cc2ccc(OC(F)(F)F)cc2)[C@H]1c1ccc(CO)cc1`, the composite z-score in the experiment with Albumin (Bos taurus) was 0.548; in experiment [2] it was -0.139; in [3], -0.0357; in experiment [4], 0.706; in experiment [5], 1.83; in experiment [6], 1.03. The composite z-score with Sam68 (KHDRBS1) is 0.0786; in experiment [7], -0.616; in [8], -0.451. Besides, in [1], the composite Z-score is 0.0333 (inactive).

As to `COc1cc(CO)cc(I)c1O[C@H]1C=C(C(=O)NCCO)C[C@@H](NC2CCCCCC2)[C@@H]1O`, the composite z-score is 0.441 with Albumin (Bos taurus); 0.106 in [2]; -0.161 in experiment [3]; 0.579 in experiment [4]; -0.103 in experiment [5]; 0.993 in experiment [6]. Besides, the composite z-score is 1.33 with Sam68 (KHDRBS1), 0.714 in experiment [7] and 0.747 in experiment [8]. Also, the composite Z-score in experiment [1] was -0.228 (inactive).

`COc1ccc(C(=O)Nc2ccc(CN3C(=O)[C@@]4(O[C@@H](CCn5cc(CCO)nn5)[C@H]([Si](C)(C)c5ccc(OC)cc5)[C@H]4C)c4ccccc43)cc2)cc1`: the composite z-score with Albumin (Bos taurus) was 0.264; in experiment [2], 0.0276; in experiment [3], -0.0895; in experiment [4], 0.348; in experiment [5] it was 0.822; in [6], 0.116. In addition, the figures for the composite z-score (in the experiment on Sam68 (KHDRBS1); in experiment [7]; in experiment [8]) were 1.32, 0.919 and 1.09, respectively. For the same molecule, the composite Z-score in experiment [1] was 0.32 (inactive).

Consider `C=CCOC(=O)[C@H]1[C@@H]2C(=O)O[C@@H](c3ccccc3)[C@@H](c3ccccc3)N2[C@@H](c2ccc(OCCOC(=O)[C@@H]3C[C@@H]4C(=O)N[C@@H](CCCC[N+](C)(C)C)C(=O)N4[C@@H]3c3ccc(O)cc3)cc2)[C@]12C(=O)Nc1ccc(I)cc12`, for which the composite z-score with Albumin (Bos taurus) is -0.691; in [2], -0.0647; in experiment [3], -0.0267; in experiment [4], 0.572; in experiment [5], 1.28; in [6] it was 0.517. The composite z-score with Sam68 (KHDRBS1) was found to be 1.29; in experiment [7], 1.14; in [8] it was 1.03. Moreover, the composite Z-score in experiment [1] was 0.61 (inactive).

On to `COCCOC(=O)N1C(=O)[C@@]2(c3cc(C#CCCO)ccc31)[C@H](c1ccc(OCCO)cc1)N1[C@H](c3ccccc3)[C@H](c3ccccc3)OC(=O)[C@H]1[C@@H]2C(=O)N1CCCCCCC1`, for which the composite z-score is -0.226 with Albumin (Bos taurus); 1.26 in [2]; 0.675 in experiment [3]; 0.67 in [4]; 2.7 in experiment [5]; 1.95 in experiment [6]. In addition, the composite z-score in the experiment on Sam68 (KHDRBS1) was determined as 1.33; in [7], 1.43; in experiment [8], 1.13. Further, the composite Z-score in experiment [1] is 2.1 (inactive).

For the molecule `C=C(COC)C(=O)CC[C@@H](OC(C)=O)c1ccccc1OCCO`, the composite z-score with Albumin (Bos taurus) is -0.145; in experiment [2], 0.183; in experiment [3], -0.15; in experiment [4], 0.675; in [5], -0.762; in experiment [6] it was 0.583. In addition, the figures for the composite z-score (with Sam68 (KHDRBS1); in experiment [7]; in experiment [8]) were 0.789, -0.0113 and -0.0386, respectively. For the same molecule, the composite Z-score in experiment [1] is -0.975 (inactive).
